TROY signal inh = blocks TROY-dependent signaling in reporter cells; hit rate 0.98% among 360,000; Q293 LMP1-TROYcd NF-kB luciferase reporter, 4 h; inhibition, % at 10 µM;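 active = compounds whose plate-normalised and pattern-corrected inhibition of the luciferase reporter signal at the single screening dose is 50% or more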
HSP90 refold inh = HSP90 refolding inhibition in rabbit reticulocyte lysate | luciferase refolding luminescence, 3 h | inhibition, % at 5.6 µM | hit rate 0.91% among 290,000 | AID 1789;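 active = inhibition above the screen-wide mean plus 3 SD, computed separately per campaign, cut at about 16% in these data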;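 note: inhibitors lower the luminescence because luciferase stays unfolded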
LGR2 antag = blocks bursicon-induced cAMP signaling via Drosophila LGR2. HEK293 LGR2, CRE-luciferase, bursicon-stimulated, 4 h. inhibition, % at 9.99 µM. hit rate 0.35% among 380,000. AID 720647;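 active = drop in luminescence signal, shown as inhibition above about 50% in the replicate tests, limit read from the data, passing the limit was not always enough; inconclusive = probably only some replicates passing the limit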;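 note: agonist challenge used bursicon conditioned medium at about half maximal strength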
TWEAK-Fn14 inh = blocks TWEAK-Fn14 interaction in a reporter cell assay. AID 1159606. hit rate 2% among 360,000. inhibition, % at 10 µM. TWEAK-stimulated Fn14 reporter cells, luciferase luminescence, 8 h; in the data active = inhibition above about 50%
HSP90 inh confirm = HSP90 inhibition, confirmation assay | inhibition, % at 5.9 µM | rabbit reticulocyte lysate, luciferase refolding luminescence, 3 h | shares compounds with HSP90 refold inh | hit rate 64% among 2,300; in the data active = inhibition above about 18%
FLuc counter = firefly luciferase inhibition, HSP90 counter-screen. shares compounds with HSP90 refold inh. purified native firefly luciferase, luminescence. inhibition, % at 5.9 µM. hit rate 48% among 2,300;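 active = inhibition above the mean inhibition of all tested sample wells plus 3 SD, cut at about 10% in these data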
Target sequence (P08659 whole entry, looked up): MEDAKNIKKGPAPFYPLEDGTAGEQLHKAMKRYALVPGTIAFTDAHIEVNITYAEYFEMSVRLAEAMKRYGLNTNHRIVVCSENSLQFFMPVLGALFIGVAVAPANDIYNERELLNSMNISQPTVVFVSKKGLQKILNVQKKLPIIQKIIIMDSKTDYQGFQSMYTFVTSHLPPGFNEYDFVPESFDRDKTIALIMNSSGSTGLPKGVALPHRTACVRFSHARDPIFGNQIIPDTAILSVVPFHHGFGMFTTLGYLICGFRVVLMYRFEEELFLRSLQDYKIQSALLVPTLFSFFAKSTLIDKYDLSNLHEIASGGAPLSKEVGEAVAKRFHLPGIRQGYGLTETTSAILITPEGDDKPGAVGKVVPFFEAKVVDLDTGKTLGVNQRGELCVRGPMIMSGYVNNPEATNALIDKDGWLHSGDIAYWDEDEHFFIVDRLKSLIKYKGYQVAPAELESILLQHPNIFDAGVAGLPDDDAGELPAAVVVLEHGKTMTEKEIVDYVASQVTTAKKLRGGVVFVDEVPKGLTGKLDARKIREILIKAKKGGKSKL
Numbers stand for hits; – = inactive; ? = inconclusive; · = no result given. Most compounds without a hit are left out; they make up all but 2.2% or so of the library.

SMILES	TROY signal inh	HSP90 refold inh	LGR2 antag	TWEAK-Fn14 inh	HSP90 inh confirm	FLuc counter
O=C(Nc1cccc(C(=O)O)c1)Nc1cccc2ccccc12	–	18.7	–	–	31.7	15.3
C[C@@H]1CN([C@H](C)CO)C(=O)c2cccc(NS(=O)(=O)c3cn(C)cn3)c2O[C@@H]1CN(C)C(=O)Nc1ccc2c(c1)OCO2	·	·	–	·	·	·
CC(=O)CSc1ccc(-c2nc3ccccc3[nH]2)cn1	–	24.3	–	69.1	46.4	–
CC(C)[C@H](C)NC(=O)N(C)C[C@H]1OCc2ccccc2-c2c(n(C)c3ccccc23)C(=O)N([C@@H](C)CO)C[C@H]1C	·	·	–	·	·	·
Cc1ccc(-c2cn(-c3ccccc3)c(=S)[nH]2)cc1C	–	19	–	68	27	15
Cc1ccc(S(=O)(=O)N(C)C[C@@H]2OCCCC[C@@H](C)Oc3ccc(NC(=O)Nc4ccc5c(c4)OCO5)cc3C(=O)N([C@H](C)CO)C[C@@H]2C)cc1	·	·	–	·	·	·
O=S(=O)(N[C@@H]1CC[C@@H](CCn2cc(-c3ccccc3F)nn2)O[C@H]1CO)c1ccc(Cl)cc1	·	·	–	·	·	·
CCCNC(=O)C[C@@H]1CC[C@H]2[C@@H](COC[C@H](O)CN2C(=O)C2CCOCC2)O1	·	·	–	·	·	·
Cc1ccc(-n2cc(C(=O)c3ccccc3O)cn2)cc1	–	31.1	·	83.0	61.3	48.2
Cc1nc2cc(NC(=O)Nc3ccccc3Cl)ccc2n1C	–	31.9	50.6	59.3	58.9	38.4
C[C@@H]1CN([C@@H](C)CO)C(=O)c2cc(NC(=O)CCCCCC(=O)Nc3ccccc3N)ccc2O[C@H]1CN(C)S(C)(=O)=O	·	·	–	·	·	·
Fc1cccc(/C=N/Nc2nncc3ccccc23)c1	–	29.3	–	–	51.0	40.8
O=C(C[C@@H]1CC[C@H](NC(=O)c2ccccc2)[C@H](CO)O1)NCc1ccc(Oc2ccccc2)cc1	·	·	–	·	·	·
COc1ccc(N2CCN(CCCn3c(=S)[nH]c4ccccc4c3=O)CC2)cc1	–	–	–	–	·	·
O=C(Nc1ccc2ccccc2c1)c1ccc(Cl)cc1Cl	–	17.0	–	–	37.1	20.5
Nc1nc2ccccc2n1C(=O)c1ccccc1	–	26.6	–	77.9	58.5	41.8
O=C(O)C(=O)/C(=C\c1ccc(Cl)cc1)c1ccc2ccccc2n1	53	22	–	–	–	–
Nc1nc2ccccc2n1C(=O)c1ccc(F)cc1	–	39.8	–	61.0	53.8	35.4
COC(=O)Nc1nc2c(s1)CCCC2	–	–	·	–	·	·
Cc1nonc1NC(=O)CSc1nc(C2CCCCC2)nc2ccccc12	–	–	·	–	·	·
CC(C)C(=O)Nc1ccc(-c2nc3cccnc3o2)cc1	–	26	·	60	30	–
O=C(Nc1cccc(Cl)c1)Nc1cccc(C(=O)O)c1	–	50.8	?	–	69.4	62.8
O=C(Nc1ccccc1F)N[C@H]1CC[C@H](CCNC(=O)C2CCOCC2)O[C@H]1CO	·	·	–	·	·	·
COc1ccc(CN(C)C[C@@H]2OCCCC[C@@H](C)Oc3ccc(NC(=O)Nc4ccc(F)cc4)cc3C(=O)N([C@H](C)CO)C[C@H]2C)cc1	·	·	–	·	·	·
C[C@@H]1CN([C@@H](C)CO)C(=O)c2cc(NS(C)(=O)=O)ccc2O[C@@H]1CN(C)C(=O)Nc1ccc(C(F)(F)F)cc1	·	·	–	·	·	·
SMILES	TROY signal inh	HSP90 refold inh	LGR2 antag	TWEAK-Fn14 inh	HSP90 inh confirm	FLuc counter
Cc1[nH]n(-c2ccccc2)c(=O)c1C(C[N+](=O)[O-])c1ccc(Br)cc1 (stereo not given)	–	–	·	–	·	·
N/C(=N\OC(=O)c1cccs1)c1ccc(Cl)cc1	–	–	–	–	·	·
COc1ccc(-c2nc3c(n2O)CCc2c-3no[n+]2[O-])cc1	–	36.6	–	–	–	–
C[C@H](NC(=O)N(C)C[C@@H]1OCc2ccccc2-c2ccccc2C(=O)N([C@@H](C)CO)C[C@H]1C)c1ccccc1	·	·	–	·	·	·
Cc1ccc(/C=C/c2nc3ccccc3s2)s1	76	46	·	86	80	74
O=C(C[C@@H]1CC[C@H]2NC[C@H](O)COC[C@@H]2O1)Nc1ccccc1	·	·	–	·	·	·
CCCN1C(=O)/C(=C/c2ccc(C)s2)SC1=Nc1ccc(OC)cc1	–	–	–	–	·	·
CCOC(=O)c1sc(NC(=O)c2ccc(OC)cc2)nc1C	–	17.6	–	–	27.8	–
CC(C)NC(=O)N(C)C[C@H]1Oc2ncc(-c3cncnc3)cc2C(=O)N([C@H](C)CO)C[C@@H]1C	·	·	–	·	·	·
COc1ccc(Cl)cc1NC(=O)CCc1nc(-c2ccccc2F)no1	–	27	–	–	–	–
N#CC12COC3(CCCCC3C1(C#N)C#N)OC2=N (stereo not given)	–	–	–	–	·	·
O=C(O)c1ccc(Sc2nnnn2-c2ccccc2)c([N+](=O)[O-])c1	–	–	–	–	·	·
CCOC(=O)C(NC(=O)c1ccccc1)(Nc1cccc(C)n1)C(F)(F)F (stereo not given)	–	–	–	–	·	·
CNC(=O)C[C@@H]1CC[C@@H]2[C@@H](COc3ccc(NC(=O)c4ccc(C(F)(F)F)cc4)cc3C(=O)N2C)O1	·	·	–	·	·	·
Cc1ccc(C(=O)/C=C2\NCCNC2=O)cc1	–	–	·	–	·	·
CCOC(=O)c1sc(NC(=O)c2ccc(C)o2)nc1C	–	44.5	·	–	44.3	–
Clc1ccccc1/C=C/c1nc(-c2ccccn2)no1	77.2	64.0	98.4	101.8	86.0	82.9
CCCNC(=O)N1CC2(CCN(C(=O)CN(C)C)CC2)c2c(n(C)c3cc(OC)ccc23)[C@H]1CO	·	·	–	·	·	·
C/C=C/c1cnc2c(c1)C(=O)N([C@H](C)CO)C[C@H](C)[C@@H](CN(C)C(=O)C1CC1)O2	·	·	–	·	·	·
Cc1noc(C)c1NC(=O)Nc1ccc2c(c1)C(=O)N([C@@H](C)CO)C[C@@H](C)[C@H](CN(C)S(C)(=O)=O)OCCCC[C@@H](C)O2	·	·	–	·	·	·
Clc1ccc(-n2ncc3c(N4CCCCCC4)ncnc32)cc1	92.4	63.5	95.9	104.6	83.2	86.1
Nc1ccc(Br)c2cccnc12	–	17	–	–	–	–
Cc1ccc(-c2nnc(SCC(=O)Nc3ccccc3F)o2)cc1	78	54	57	86	31	29
COc1ccc(C)cc1NC(=O)NNC(=O)C(C)Oc1ccc(F)cc1Cl (stereo not given)	–	20.5	–	–	–	–
C/C(=N\NC(=O)c1ccoc1C)c1ccccc1	–	20	–	–	–	–
SMILES	TROY signal inh	HSP90 refold inh	LGR2 antag	TWEAK-Fn14 inh	HSP90 inh confirm	FLuc counter
Cc1cc(N/N=C/c2cccc(Br)c2)nc2ccccc12	–	–	–	–	·	·
Cc1cc(C(=O)Nc2ccc3c(c2)OCCO3)ccc1[N+](=O)[O-]	–	28	59	62	59	51
Cc1ccc(S(=O)(=O)N2CC[C@@H]3[C@H](CO)Nc4ccc(-c5ccccc5F)cc4[C@@H]32)cc1	·	·	–	·	·	·
COc1ccc(-c2cn3c(C)c(C(=O)Nc4cccc(C)n4)sc3n2)cc1	–	76.8	–	–	73.1	–
c1ccc2c(c1)[nH]c1c(NCC3CCCO3)ncnc12 (stereo not given)	–	32	·	–	–	–
Cc1cccc(/C=N/Nc2ccc3ccccc3n2)c1	84	66	79	93	85	84
O=C(Nc1ccc2ccccc2c1)c1ccccc1Cl	–	·	–	–	·	·
